A selection: hits, their analogues and other compounds. The true share with any hit is near 7.5%.
ELG1 genotox = qHTS screen for small molecules that induce genotoxicity in human embryonic kidney (HEK293T) cells expressing luciferase-tagged ELG1. AID 504466, 2011. actives 1.3% (n = 330,000). Potency, µM (series often up to 46 µM), for inactives: at the top dose activity change, positive = activation, most hits filed as activators. HEK293T ELG1-luciferase reporter, luminescence, 16 h; further: % of control where 0% means no effect; nearly all actives have a fitted effect of over 60% in size
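HEK293T cells expressing luciferase-tagged ELG1 were exposed to compound or DMSO vehicle for 16 hr at 37 °C and 5% CO2. Luciferase activity was then measured with ONE-Glo after 30 min at room temperature.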
FLuc modulator = qHTS profiling assay for firefly luciferase inhibitor/activator using purifed enzyme and Km concentrations of substrates (counterscreen for miR-21 project); Luciferin 4-monooxygenase (Photinus pyralis), P08659; purified FLuc, Km substrates, luminescence inhibition; Potency, µM (highest dose often 57.5 µM), inactives show at the highest dose activity change, negative = inhibition, most hits filed as inhibitors; actives 6.9% (n = 360,000); AID 588342, 2011;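 further: plate controls were vehicle for no effect and reference inhibitor for full effect; nearly all actives have a fitted effect of over 55% in size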
Target sequence (P08659 whole entry, looked up): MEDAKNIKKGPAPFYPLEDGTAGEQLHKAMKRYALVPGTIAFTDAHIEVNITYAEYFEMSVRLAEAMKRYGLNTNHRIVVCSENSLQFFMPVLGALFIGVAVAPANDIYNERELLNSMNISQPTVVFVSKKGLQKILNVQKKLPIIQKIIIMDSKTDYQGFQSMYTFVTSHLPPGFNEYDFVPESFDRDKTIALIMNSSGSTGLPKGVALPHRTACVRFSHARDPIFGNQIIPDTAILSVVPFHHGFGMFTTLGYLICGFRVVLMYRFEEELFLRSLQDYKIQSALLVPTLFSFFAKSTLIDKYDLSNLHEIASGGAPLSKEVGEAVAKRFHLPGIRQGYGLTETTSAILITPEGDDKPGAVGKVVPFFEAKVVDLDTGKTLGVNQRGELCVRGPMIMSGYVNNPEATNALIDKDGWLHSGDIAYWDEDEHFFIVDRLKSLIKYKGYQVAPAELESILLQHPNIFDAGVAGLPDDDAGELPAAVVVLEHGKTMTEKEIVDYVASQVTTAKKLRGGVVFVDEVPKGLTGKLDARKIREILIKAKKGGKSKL
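Biochemical qHTS of compounds, final roughly 60 µM downward over six points, against 10 nM purified firefly luciferase using Km concentrations of substrates (10 uM D-luciferin, 10 uM ATP) in Tris acetate pH 7.5 buffer; luminescence output.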
SMN2 splice up = qHTS Assay for Enhancers of SMN2 Splice Variant Expression; HEK293 SMN2-luciferase splicing reporter, luminescence, 30-36 h; Potency, µM (top dose mostly 46.1 µM), for inactives: at the highest dose activity change, positive = activation, actives largely listed as activators; actives 2.8% (n = 210,000); AID 1458, 2008; further: % of control where 0% means no effect; nearly all actives have a fitted effect of over 55% in size
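qHTS luciferase splicing reporter: luminescence rises when SMN2 exon 7 is included in transfected HEK293 cells. Compound exposure lasted 30-36 h at 37C, with 4.5 mM final sodium butyrate as control, followed by a ONE-Glo read.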
NPC1 promoter act = qHTS Assay for NPC1 Promoter Activators | Huh7 NPC1 promoter luciferase reporter, 24 h | actives 2.4% (n = 320,000) | Potency, µM (series often up to 9.22 µM), for inactives: top-dose activation, hits mostly activators; further: % of control where 0% means no effect; nearly all actives have a fitted effect of over 60% in size
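Huh7 reporter cells (NPC1 promoter driving luciferase) are dosed with compound for 24 h at 37 °C, 5% CO2; luciferase detection reagent is then added and luminescence measured after 10 min at ambient temperature.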
KinaseGlo FLuc = Counterscreen for Luciferase (Kinase-Glo TM) Inhibition | Luciferin 4-monooxygenase (Photuris pensylvanica), Q27757 | Kinase-Glo luciferase, ATP luminescence, 8 min | Potency, µM (highest dose often 38.3 µM), without a hit: top-dose activity change, negative = inhibition, hits mostly inhibitors | actives 0.28% (n = 200,000); further: on the % scale 0 is the no-effect control and ±100 the full control effect; nearly all actives have a fitted effect of over 60% in size
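Kinase-Glo luciferase light output from ATP and luciferin was measured with 10 uM ATP, within the enzyme's linear range. Buffer: 50 mM imidazole pH 7.2, 50 mM KCl, 7 mM MgCl2, 0.01% Tween 20, 0.05% BSA; luminescence read after 8 min at ambient temperature.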
Rab9 prom act = qHTS Assay for Rab9 Promoter Activators. Huh7 Rab9 promoter-luciferase reporter, luminescence, 24 h. Potency, µM (doses to about 9.22 µM), for the others: at the top dose activation, negative = inhibition, hits mostly activators. actives 2.8% (n = 320,000); further: % of control where 0% means no effect; nearly all actives have a fitted effect of over 60% in size
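Promoter activation is measured as luciferase luminescence in Huh7 cells stably transfected with a Rab9 promoter–luciferase construct, following 24 h compound exposure at 37 °C and 10 min reagent incubation at ambient temperature.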
An asterisk follows results filed as active; ? = inconclusive; . = no result shown; [ ] = another dose, or the depositor's remark. The call rests on the fitted dose curve; in most records, active means well fitted curve in the direction sought with a large enough effect; inconclusive means small, poorly fitted or top-dose-only effect, or another doubt; inactive means no such curve, though single readings can be large; an effect the other way counts as inactive or inconclusive. Potency means the concentration at half of the fitted maximal effect.

SMILES	ELG1 genotox	FLuc modulator	SMN2 splice up	NPC1 promoter act	KinaseGlo FLuc	Rab9 prom act
Cc1ccc(CN2COc3c(Cl)cc4c(-c5ccccc5)cc(=O)oc4c3C2)cc1	.	-3%	2%	.	.	.
CC(=O)N1CCc2c(sc3c2c(=O)n(CCc2ccccc2)c(=O)n3CC(=O)Nc2ccccc2F)C1	.	-9%	-3%	.	.	.
CCOC(=O)/C(C#N)=C\c1cc(C)n(-c2ccccc2)c1C	?	0.43µM*	-66%	1.6µM*	-3%	1.8µM*
O=C(NCc1ccccc1)Nc1cccn(Cc2ccccc2F)c1=O	4%	12µM*	-26%	0%	-4%	4%
O=C(NCc1ccccn1)c1cc(-c2ccc(Cl)cc2)nc2ccccc12	-6%	5.4µM*	16%	3%	-2%	-1%
COc1ccc2oc(=N)c(C(=O)Nc3ccccc3)cc2c1	?	0.95µM*	13µM*	?	-16%	3.2µM*
COc1ccc(C(=O)c2c(N)c(C(=O)Nc3ccccc3Cl)c3ccccn23)cc1	.	-6%	-6%	.	.	.
c1csc(-c2ccnc3ncnn23)c1	-1%	-6%	-1%	0%	0%	-3%
O=C(c1cc2cc(Br)ccc2o1)N1CCCCC1	?	11µM*	11µM*	2.5µM*	-6%	4µM*
CCCn1nnc(NC(=O)c2cccc(Cl)c2)n1	6%	-17%	?	28%	-7%	22%
O=C(O)CSc1ccc(NC(=O)Nc2ccccc2F)cc1	2%	12µM*	.	-2%	.	2%
COCCOC(=O)c1c(C)oc2ccc(OCc3ccccc3)cc12	-1%	-20%	-7%	-1%	-1%	-2%
CN(C)C(=O)/N=N/C(=O)N(C)C	.	.	-9%	6%[46.1 µM]	-10%	-6%[46.1 µM]
Cc1ccc(CNc2cc(C)nc3nc(-c4cccc(C)c4)nn23)cc1	.	12µM*	.	.	.	.
CS(=O)(=O)N1CCC2(CCCN(C(=O)Nc3cccc(C#N)c3)C2)CC1	.	.	-2%	.	-1%	.
CCc1ccc(NC(=O)N2CCN(Cc3nc4ccc(C)cc4o3)CC2)cc1	.	-12%	.	.	.	.
COc1ccc(-c2csc(NC(=O)c3ccccc3S(C)(=O)=O)n2)cc1	-10%	?	-14%	0%	-1%	6%
c1ccc(CCCNc2ncnc3nc[nH]c23)cc1	1%	-17%	-13%	9%	-2%	1%
COc1cccc(C(=O)/C=C/Nc2cccc(O)c2)c1	2.3µM*	0.21µM*	-6%	?	?	?
COc1ccc(-c2cc(=O)oc3cc(OCC(=O)N(C)C)ccc23)cc1	2%	-1%	.	-3%	.	-37%
O=C(NCCc1csc(-c2cccnc2)n1)c1ccccc1Br	-5%	17µM*	.	1%	.	-2%
COc1ccc(CC(=O)Nc2cc(-c3nc4cccnc4s3)ccc2C)cc1	.	0.67µM*	.	.	.	.
C[C@]12C[C@@](C)(C=C1/C=C/c1ccccc1)C(=O)C[C@H]2c1ccccc1	.	.	3%	.	1%	.
COc1ccccc1-c1nnc(SCCOc2ccccc2C)o1	.	-19%	.	.	.	.
O=C(CSc1nc2c([nH]c3ccccc32)c(=O)n1-c1ccccc1)Nc1cccc(C(F)(F)F)c1	.	4%	.	.	.	.
SMILES	ELG1 genotox	FLuc modulator	SMN2 splice up	NPC1 promoter act	KinaseGlo FLuc	Rab9 prom act
[O-]/[N+](=C\c1ccc(OC(F)F)cc1)c1ccccc1	12%	15µM*	-1%	?	-9%	?
COc1cccc(NC(=O)Nc2ccccc2Br)c1	7%	12µM*	.	24%	-16%	?
CCOc1ccc(Nc2n[nH]c(=S)s2)cc1	?	?	.	2.5µM*	.	1.8µM*
c1ccc(CCNc2ncnc3c2cnn3-c2ccccc2)cc1	?	6.7µM*	11µM*	3.2µM*	2%	1.6µM*
Cn1ccnc1SCC(=O)Nc1ccccc1	2%	-15%	6%	1%	-4%	-1%
COc1ccc(-c2cc(OC(=O)c3cccc(Cl)c3)c3c(C)oc(C)c3c(=O)c2)cc1	.	?	-12%	.	.	.
O=c1c2c(nc3cc(-c4cccc(Cl)c4)[nH]n13)CCC2	2.3µM*	4.8µM*	8.9µM*	2µM*	-15%	1.6µM*
Cc1cc(N/N=C/c2ccc(Cl)cc2)nc(NCc2ccccc2)n1	-3%	15µM*	-30%	-3%	-2%	-1%
COc1ccc(C(=O)COc2ccc(F)cc2)c(O)c1	?	13µM*	.	3.2µM*	.	?
Cc1ccc(C(=O)Nc2ccc(CN3CCS(=O)(=O)CC3)cc2)cc1C	14%	19µM*	.	?	.	?
Cn1ncc2c(Nc3ccc(Cl)cc3)ncnc21	11%	?	.	-4%	.	-1%
COc1cccc(-c2cc(C(=O)NCc3ccco3)c3ccccc3n2)c1	-11%	21µM*	.	9%	.	1%
CCOc1ccc(-n2c(SCC(=O)N3CCCCCC3)nc3c([nH]c4ccccc43)c2=O)cc1	.	1%	.	.	.	.
Cc1cccnc1Nc1nc(-c2ccc(O)cc2O)cs1	?	15µM*	.	?	.	3.2µM*
COc1ccc(-c2[nH]c(-c3cccc(OC)c3)nc2SCC(=O)Nc2ccc3c(c2)OCO3)cc1	.	-9%	1%	.	.	.
COc1ccc(/C=C2\SC(=S)N(CC(=O)Nc3nnc(C)s3)C2=O)cc1	-3%	-19%	-9%	-1%	-3%	-2%
COc1ccc(OCc2ccc(-c3nc(C#N)c(N4CCN(c5cccc(Cl)c5)CC4)o3)o2)cc1	.	-1%	.	.	.	.

Bioassay records as filed in PubChem BioAssay.
